Data as given in ChEMBL document CHEMBL3988442, “University of Dundee, Small-Polar-MMV Screening Library” (2021).

molecular target: AMP-activated protein kinase, AMPK (Homo sapiens) (UniProt P54646+O43741+P54619+Q9UGJ0+Q9Y478+Q13131+Q9UGI9); test: AMP-dependent Kinase enzyme assay. An in vitro enzyme assay that detects ADP turnover that is directly proportional to AMPK activity. This uses naive AMPK that is activated during the assay with MK-8722; assay type: functional; design: scale not given: direction of the effect not stated beside the values; settings: 30 µM

| Compound | Percent Effect |
| --- | --- |
| CS(=O)(=O)CCC(=O)Nc1ccsc1 | -6.46% |
| Cc1noc(C)c1-c1n[nH]c2c1CN(S(=O)(=O)c1ccsc1)CC2 | 7.37% |
| CC(C)N(Cc1ccccn1)C(=O)CCC(=O)c1ccc(F)cc1F | -0.0134% |
| COCC1CCCN(c2cncc(OCc3ccccc3)n2)C1 (stereo unspecified) | 1.9% |
| CNS(=O)(=O)CC(=O)N(C1CCCC1)C1CC1 | -3.58% |
| Cc1nccc(CNC(=O)NCCC(=O)N2CCCc3ccccc32)n1 | -8.67% |
| CC(C)(C)c1n[nH]cc1CNC1CCC(OCC(F)(F)F)CC1 (stereo unspecified) | 3.73% |
| CC(C)(C)c1cn2c(n1)C(CNCc1ccccn1)CCC2 (stereo unspecified) | -3.66% |
| NCC1Cc2cccc(-c3ccc(O)c(F)c3)c2O1 (stereo unspecified) | 89.9% |
| COCc1nc(CN2CCN(c3ccc(OC)cc3)C(=O)C2C)no1 (stereo unspecified) | 6.42% |
| c1ccc(Cc2noc(-c3ccc(NCC4CCCCO4)nc3)n2)cc1 (stereo unspecified) | 3.99% |
| NC(=O)CN(Cc1ncc(-c2ccccc2)o1)C1CCCC1 | -1.01% |
| O=C(Nc1ccccn1)c1ccc(F)c(S(=O)(=O)NC2CC2)c1 | 1.7% |
| CCc1nc(C2CCCN2Cc2ncc(C)c(OC)c2C)no1 (stereo unspecified) | 0.391% |
| CC(C)(C)c1nc(CC(=O)Nc2cnccc2O)cs1 | -0.224% |
| Fc1ccc(OCCCNC2=NCCCN2)cc1 | 0.73% |
| CC(C)c1nc(CC(=O)Nc2cnccc2O)cs1 | -1.17% |
| CC(C)Oc1ccccc1CNC(=O)N(C)C(C)CS(C)(=O)=O (stereo unspecified) | 9.72% |
| Cc1cc(CC(C)NC(=O)c2n[nH]c3c2CCC3)n[nH]1 (stereo unspecified) | 3.64% |
| Cc1cc(C(=O)N2CCC(CCC(=O)NCCN(C)C)CC2)ccc1O | 21.5% |
| Nc1nc2c(c(NCc3nccs3)n1)CCN(CC1CCCC1)CC2 | 1.23% |
